Laboratory results from PubChem BioAssay (Tox21).
Inconclusive results are not listed. The source made the active and inactive calls. Unless noted, the call rests on the fitted dose curve; in most records, active means well fitted curve in the direction sought with a large enough effect in the repeat runs; inconclusive means weak or mixed curves; inactive means no such curve, though single readings can be large; an effect the other way counts as inactive or inconclusive.

Assays:
[1] = qHTS assay to identify small molecule antagonists of the androgen receptor (AR) signaling pathway using the MDA cell line in the presence of 0.5 nM R1881 - cell viability counter screen (AID 1259242); further: nearly all actives have a fitted effect of over 45% in size
How it was run: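 Viability of MDA-kb2 cells was multiplexed with the luciferase AR readout; after 16 hr with compounds and R1881 at 0.5 nM final, CellTiter-Fluor fluorescence was recorded.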

[2] = molecular target: Estrogen receptor (Homo sapiens) (UniProt P03372); experiment: qHTS assay to identify small molecule antagonists of the estrogen receptor alpha (ER-alpha) signaling pathway using the BG1 cell line in the presence of 0.1 nM 17-beta-estradiol (AID 1259244); further: nearly all actives have a fitted effect of over 50% in size
How it was run: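 Estradiol at 0.1 nM (final) stimulates the endogenous ER-alpha of VM7Luc4E2 cells carrying an ERE-driven luciferase; compounds are co-incubated 22 h at 37C and luciferase output quantified by luminescence.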

[3] = qHTS assay to identify small molecule HDAC inhibitors (AID 1259364);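 further: wild-type HCT-116 cells with endogenous class I/II HDAC activity; top concentration of the series differs between compounds; nearly all actives have a fitted effect of over 45% in size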
How it was run: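 Read-out: luminescence of HDAC-Glo I/II reagent, 30 min RT, reflecting class I/II deacetylase activity in whole HCT-116 cells pre-exposed 2 h to DMSO-dissolved compounds.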

[4] = qHTS assay to identify small molecule HDAC inhibitors - cell viability counter screen (AID 1259365); further: series mostly up to about 92 µM; nearly all actives have a fitted effect of over 50% in size
How it was run: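 Cytotoxicity was gauged in wild-type HCT-116 cells after a brief 2hr treatment with DMSO-dissolved compounds at 37C and 5% CO2, using CellTiter-Glo luminescence developed for 30min at room temperature.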

[5] = qHTS assay to identify small molecule agonists of the sonic hedgehog signaling (Shh) pathway - cell viability counter screen (AID 1259366); further: nearly all actives have a fitted effect of over 50% in size
How it was run: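 Stable Gli1-Luc NIH/3T3 clone, 2,000 cells/well. Compound exposure 24hr at 37C. Read-out: CellTiter-Fluor fluorescence.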

[6] = qHTS assay to identify small molecule antagonists of the sonic hedgehog signaling (Shh) pathway - cell viability counter screen (AID 1259367); further: nearly all actives have a fitted effect of over 55% in size
How it was run: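 Using CellTiter-Fluor, viability of Gli1-Luc reporter 3T3 cells is read by fluorescence in the wells used for the Shh luciferase assay. Treatment lasts 23 hr with conditioned medium, then reagent 1 hr at 37C.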

[7] = qHTS assay to identify small molecule agonists of the sonic hedgehog signaling (Shh) pathway (AID 1259368; calls by dose curve;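 further: NIH/3T3-derived 3T3Gli1-Luc cells carrying a stable Gli1-driven firefly luciferase reporter; series mostly up to about 92 µM; nearly all actives have a fitted effect of over 15% in size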)
How it was run: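 A Gli1 transcriptional response element controlled firefly luciferase in 3T3Gli1-Luc cells. Compounds and a positive control were added 4 hr after plating, and cells were incubated a further 24 hr at 37 C before luminescence detection.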

[8] = molecular target: Estrogen receptor beta (Homo sapiens) (UniProt Q92731); experiment: qHTS assay to identify small molecule agonists of the estrogen receptor beta (ER-beta) signaling pathway (AID 1259377; active means well fitted activation curve with a large enough effect in the signal ratio in the repeat runs, not every such curve was filed as active; the % refers to the signal ratio)
How it was run: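 Measured by fluorescence intensity from a B/G FRET beta-lactamase substrate (2 h, room temperature) in ER-beta-UAS-bla HEK293T cells treated with DMSO-dissolved compounds for 16 hr at 37C and 5% CO2.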

[9] = molecular target: Estrogen receptor beta (Homo sapiens) (UniProt Q92731); experiment: qHTS assay to identify small molecule antagonists of the estrogen receptor beta (ER-beta) signaling pathway (AID 1259378; active means well fitted inhibition curve with a large enough effect in the signal ratio in the repeat runs, not every such curve was filed as active; the % refers to the signal ratio)
How it was run: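 Antagonist mode: compounds added to beta-lactamase reporter HEK293T ER-beta-UAS cells stimulated with E2 (1nM final), 16 hr at 37C. LiveBLAzer B/G FRET substrate, 2 hours room temperature, fluorescence read-out.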

[10] = qHTS assay to identify small molecule agonists of the androgen receptor (AR) signaling pathway in the presence of an antagonist - cell viability counter screen (AID 1259379);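 further: MDA-kb2 human breast cancer cells carrying an MMTV luciferase reporter; series mostly up to about 92 µM; nearly all actives have a fitted effect of over 25% in size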
How it was run: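 Seed MDA-kb2 at 3,000 cells/well; incubate 5 hr, 37C, 0% CO2. Add nilutamide to 3.0uM final, then pin compounds at 15 concentrations. Incubate 16 hr. Add CellTiter-Fluor at 15 hr, read fluorescence after 1 hr.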

[11] = qHTS assay to identify small molecule agonists of the estrogen receptor beta (ER-beta) signaling pathway - cell viability counter screen (AID 1259380); further: nearly all actives have a fitted effect of over 30% in size
How it was run: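 CellTiter-Glo read, 30 min RT, same wells as bla assay; cells ER-beta-UAS-bla HEK293T; 16 hr compound, 37C; medium 2% charcoal-stripped FBS.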

[12] = qHTS assay to identify small molecule antagonists of the estrogen receptor beta (ER-beta) signaling pathway - cell viability counter screen (AID 1259382);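 further: HEK293T cells carrying ER-beta-UAS-bla reporter stimulated with estradiol; series mostly up to about 92 µM; nearly all actives have a fitted effect of over 55% in size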
How it was run: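 In this multiplexed counter screen, cells were seeded at 2,000 per well in medium with 2% charcoal-stripped FBS and incubated 6 hr before compound and 1nM final E2 were added. Sixteen hours later, ATP-based luminescence reported viability.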

[13] = molecular target: Estrogen receptor (Homo sapiens) (UniProt P03372); experiment: qHTS assay to identify small molecule agonists of the estrogen receptor alpha (ER-alpha) signaling pathway in the presence of an antagonist (AID 1259383; calls by dose curve; further: top concentration of the series differs between compounds; nearly all actives have a fitted effect of over 15% in size)
How it was run: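 Stably transfected VM7Luc4E2 reporter cells, kept 5 days in charcoal-stripped serum, received ICI-182,780 at 10.0nM final before compound addition. Following 22hr incubation at 37C and 5% CO2, luciferase signal was read by luminescence.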

[14] = qHTS assay to identify small molecule agonists of the estrogen receptor alpha (ER-alpha) signaling pathway in the presence of an antagonist - cell viability counter screen (AID 1259386);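 further: series mostly up to about 92 µM; cells exposed to compounds for 22 h at 37 °C before the viability read; nearly all actives have a fitted effect of over 30% in size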
How it was run: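 Viability counter screen using VM7Luc4E2 (full-length ER-alpha, four ERE-luciferase). The cells were treated with compounds alongside ICI-182,780 10.0nM for 22hr, and live-cell protease fluorescence was quantified with CellTiter-Fluor.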

[15] = molecular target: Androgen receptor (Homo sapiens) (UniProt P10275); experiment: qHTS assay to identify small molecule agonists of the androgen receptor (AR) signaling pathway in the presence of an antagonist (AID 1259381; calls by dose curve; further: nearly all actives have a fitted effect of over 15% in size)
How it was run: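 Test compounds at 15 concentrations were incubated for 16hr with MDA-kb2 reporter cells in presence of 3.0uM nilutamide (final). Signal: ONE-Glo luciferase luminescence.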

[16] = qHTS assay to identify small molecule agonists or antagonists of the thyroid stimulating hormone receptor (TSHR) signaling pathway - wild type cell line counter screen (AID 1259384; calls by dose curve)
How it was run: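 Counter screen in untransfected Hek293: compounds (15-point titration, triplicate) plus phosphodiesterase inhibitor Ro20-1724 added after 18 h plating; 30 min RT. Intracellular cAMP via competitive d2/cryptate immunoassay, 1 h incubation.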

[17] = molecular target: Thyrotropin receptor (Homo sapiens) (UniProt P16473); experiment: qHTS assay to identify small molecule antagonists of the thyroid stimulating hormone receptor (TSHR) signaling pathway (AID 1259385; calls by dose curve; further: nearly all actives have a fitted effect of over 20% in size)
How it was run: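 Antagonist mode: compound-treated TSHR-expressing HEK293 cells were stimulated with 1.5 ng/mL TSH (final) in presence of Ro20-1724 for 30 min at RT. HTRF cAMP detection after 1 h; each compound tested at 15 concentrations, triplicate.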

[18] = qHTS assay to identify small molecule antagonists of the sonic hedgehog signaling (Shh) pathway (AID 1259369; calls by dose curve; further: nearly all actives have a fitted effect of over 45% in size)
How it was run: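 For antagonist detection, the reporter line received test compounds together with conditioned medium, incubated 24hr at 37 C, 5% CO2, then luminescence was recorded following 30min room-temperature luciferase reagent incubation.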
On the % scale 0 is the no-effect control and ±100 the full control effect.

Sequence of Estrogen receptor beta (Homo sapiens) (Q92731 whole entry, looked up): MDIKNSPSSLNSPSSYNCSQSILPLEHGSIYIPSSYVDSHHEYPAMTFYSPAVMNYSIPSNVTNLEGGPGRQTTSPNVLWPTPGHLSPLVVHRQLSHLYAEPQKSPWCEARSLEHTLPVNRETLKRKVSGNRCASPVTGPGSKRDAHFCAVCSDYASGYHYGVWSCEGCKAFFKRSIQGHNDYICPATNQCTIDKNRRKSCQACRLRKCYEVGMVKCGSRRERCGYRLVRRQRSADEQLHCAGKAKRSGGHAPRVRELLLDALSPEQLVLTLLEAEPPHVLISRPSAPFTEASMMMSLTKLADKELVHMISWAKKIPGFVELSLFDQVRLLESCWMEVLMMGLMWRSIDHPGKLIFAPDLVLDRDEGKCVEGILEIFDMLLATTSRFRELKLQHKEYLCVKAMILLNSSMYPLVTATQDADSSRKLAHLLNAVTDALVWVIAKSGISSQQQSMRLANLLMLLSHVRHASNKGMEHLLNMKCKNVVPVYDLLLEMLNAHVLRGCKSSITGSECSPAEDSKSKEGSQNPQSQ
Sequence of Thyrotropin receptor (Homo sapiens) (P16473 whole entry, looked up): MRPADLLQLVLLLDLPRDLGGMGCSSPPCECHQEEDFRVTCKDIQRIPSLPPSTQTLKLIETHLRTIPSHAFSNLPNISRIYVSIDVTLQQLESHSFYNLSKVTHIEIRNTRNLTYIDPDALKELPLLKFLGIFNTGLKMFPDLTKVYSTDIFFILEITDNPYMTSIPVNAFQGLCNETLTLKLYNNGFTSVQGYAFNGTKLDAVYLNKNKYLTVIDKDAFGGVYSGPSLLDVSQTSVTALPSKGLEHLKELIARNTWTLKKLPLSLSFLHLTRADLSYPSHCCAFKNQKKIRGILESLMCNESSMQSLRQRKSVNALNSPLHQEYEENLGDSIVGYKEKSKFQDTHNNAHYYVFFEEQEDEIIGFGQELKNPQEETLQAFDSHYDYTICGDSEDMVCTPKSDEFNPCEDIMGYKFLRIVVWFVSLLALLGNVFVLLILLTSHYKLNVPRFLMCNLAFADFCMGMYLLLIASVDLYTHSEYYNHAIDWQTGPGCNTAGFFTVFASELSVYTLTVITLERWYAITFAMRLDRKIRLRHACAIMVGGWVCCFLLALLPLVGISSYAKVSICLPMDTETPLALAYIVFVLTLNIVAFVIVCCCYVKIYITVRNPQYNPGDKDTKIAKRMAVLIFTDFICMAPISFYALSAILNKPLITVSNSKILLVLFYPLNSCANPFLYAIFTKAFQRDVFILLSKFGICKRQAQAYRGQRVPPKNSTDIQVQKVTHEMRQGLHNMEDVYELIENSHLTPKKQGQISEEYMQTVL
Sequence of Estrogen receptor (Homo sapiens) (P03372 whole entry, looked up): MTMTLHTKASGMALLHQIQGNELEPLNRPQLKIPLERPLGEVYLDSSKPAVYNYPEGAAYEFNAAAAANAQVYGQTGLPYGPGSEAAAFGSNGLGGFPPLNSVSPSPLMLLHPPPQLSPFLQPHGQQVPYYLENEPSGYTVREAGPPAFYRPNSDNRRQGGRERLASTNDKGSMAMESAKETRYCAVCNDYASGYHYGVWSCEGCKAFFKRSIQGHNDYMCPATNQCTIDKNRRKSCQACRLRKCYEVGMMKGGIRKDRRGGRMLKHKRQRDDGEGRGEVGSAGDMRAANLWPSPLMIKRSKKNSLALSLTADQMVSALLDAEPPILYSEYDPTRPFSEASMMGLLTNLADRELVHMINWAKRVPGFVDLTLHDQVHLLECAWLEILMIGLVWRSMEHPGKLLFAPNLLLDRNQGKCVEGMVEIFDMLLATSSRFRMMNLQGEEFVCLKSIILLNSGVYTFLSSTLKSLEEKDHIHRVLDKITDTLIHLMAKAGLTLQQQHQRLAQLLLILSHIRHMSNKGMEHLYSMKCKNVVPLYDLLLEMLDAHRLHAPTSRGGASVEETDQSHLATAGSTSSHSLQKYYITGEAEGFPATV
Sequence of Androgen receptor (Homo sapiens) (P10275 whole entry, looked up): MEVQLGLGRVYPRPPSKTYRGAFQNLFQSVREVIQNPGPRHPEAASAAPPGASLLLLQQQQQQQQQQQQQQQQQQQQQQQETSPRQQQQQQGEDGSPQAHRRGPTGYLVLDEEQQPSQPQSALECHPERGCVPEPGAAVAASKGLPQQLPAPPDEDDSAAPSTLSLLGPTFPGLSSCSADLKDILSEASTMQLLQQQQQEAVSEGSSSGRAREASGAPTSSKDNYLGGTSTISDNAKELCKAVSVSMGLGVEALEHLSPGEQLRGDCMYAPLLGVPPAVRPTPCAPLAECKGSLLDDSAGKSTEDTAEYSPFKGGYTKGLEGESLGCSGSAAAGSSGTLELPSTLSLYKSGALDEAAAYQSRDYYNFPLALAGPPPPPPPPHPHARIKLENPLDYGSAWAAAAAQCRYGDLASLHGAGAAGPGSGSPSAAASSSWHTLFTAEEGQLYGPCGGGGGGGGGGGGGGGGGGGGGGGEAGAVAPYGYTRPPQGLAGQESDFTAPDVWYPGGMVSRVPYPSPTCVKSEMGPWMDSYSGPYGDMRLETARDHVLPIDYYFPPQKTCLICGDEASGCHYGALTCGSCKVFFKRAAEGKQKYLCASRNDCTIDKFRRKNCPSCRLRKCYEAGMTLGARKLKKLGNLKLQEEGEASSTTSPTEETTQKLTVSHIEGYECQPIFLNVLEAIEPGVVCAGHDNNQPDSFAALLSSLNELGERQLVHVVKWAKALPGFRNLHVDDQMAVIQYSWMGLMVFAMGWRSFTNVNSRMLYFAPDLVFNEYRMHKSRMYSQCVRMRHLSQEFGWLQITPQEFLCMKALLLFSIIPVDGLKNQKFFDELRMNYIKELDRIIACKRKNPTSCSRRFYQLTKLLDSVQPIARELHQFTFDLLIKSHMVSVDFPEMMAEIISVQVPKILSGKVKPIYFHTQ

COC(=O)CC(C)CCC=C(C)C (stereo not given)
inactive: Potency [1] | Potency [2] | Potency [3] | Potency [4] | Potency [5] | Potency [6] | Potency [7] | Potency [8] | Potency [9] | Potency [10] | Potency [11] | Potency [12] | Potency [13] | Potency [14]

C/C=C/C(=O)C1=C(C)CCCC1(C)C
inactive: Potency [1] | Potency [2] | Potency [3] | Potency [4] | Potency [5] | Potency [7] | Potency [8] | Potency [9] | Potency [10] | Potency [11] | Potency [15] | Potency [12] | outcome [16] | Potency [17] | Potency [14]

CCC(C)C(=O)OC (stereo not given)
inactive: Potency [1] | Potency [2] | Potency [3] | Potency [4] | Potency [5] | Potency [6] | Potency [7] | Potency [18] | Potency [10] | Potency [11] | Potency [12] | Potency [13] | outcome [16] | Potency [17] | Potency [14]

CCC(=O)CC(C)CC (stereo not given)
inactive: viability change, negative = cytotoxic [1] 2.57% [at 0.349 µM] | activity change, negative = inhibition [2] 2.34% [at 0.349 µM] | activity change, negative = inhibition [3] 2.62% [at 0.349 µM] | activity change, negative = cytotoxicity [4] 3.99% [at 0.349 µM] | viability change, negative = cytotoxic [5] 4% [at 0.349 µM] | viability change, negative = cytotoxic [6] 2.54% [at 0.349 µM] | activity change [7] -0.87% [at 0.349 µM, stronger effect = higher value] | activity change, negative = inhibition [18] 19.5% [at 0.349 µM] | activity change, negative = cytotoxicity [10] 0.759% [at 0.35 µM] | activity change, negative = cytotoxicity [11] 3.56% [at 0.349 µM] | activity change, negative = cytotoxicity [12] 9.77% [at 0.349 µM] | activation [13] -1.38% [at 0.349 µM] | cAMP activity change [16] -1.63% [at 0.349 µM] | activity change, negative = inhibition [17] 1.62% [at 0.349 µM] | activity change, negative = cytotoxicity [14] 1.18% [at 0.349 µM]

CCc1ccc(O)c(C(C)(C)C)c1
inactive: Potency [1] | Potency [2] | Potency [3] | Potency [4] | Potency [5] | Potency [6] | Potency [7] | Potency [18] | Potency [9] | Potency [10] | Potency [13] | outcome [16] | Potency [17] | Potency [14]

O=C(c1ccccc1)c1cc(Cl)ccc1O
inactive: Potency [1] | Potency [2] | Potency [3] | Potency [4] | Potency [5] | Potency [6] | Potency [7] | Potency [10] | Potency [14]

CCCCCCCCCCCCCc1ccccc1
inactive: Potency [1] | Potency [2] | Potency [3] | Potency [4] | Potency [5] | Potency [7] | Potency [18] | Potency [10] | Potency [11] | Potency [12] | Potency [13] | outcome [16] | Potency [17] | Potency [14]

COc1cccc(O)c1
inactive: Potency [1] | Potency [2] | Potency [3] | Potency [4] | Potency [5] | Potency [6] | Potency [7] | Potency [18] | Potency [10] | Potency [11] | Potency [12] | Potency [13] | Potency [14]

CS(C)(=O)=O
inactive: Potency [1] | Potency [2] | Potency [3] | Potency [4] | Potency [5] | Potency [7] | Potency [18] | Potency [8] | Potency [9] | Potency [10] | Potency [11] | Potency [12] | Potency [13] | outcome [16] | Potency [17] | Potency [14]
